High-throughput results (PubChem BioAssay)
The list is not random: actives were taken first. Their share in the collection is about 3.9%.
BH1578 lux ind: inducers of Vibrio cholerae quorum light production without autoinducers, primary screen, BH1578 luxS cqsA deficient, single point; AID 588436, 2011; V. cholerae BH1578 lux reporter, luminescence, 6 h; hit rate 0.16% among 350,000; activation, % at 18.7 µM; in the data active means activation mostly above about 9.7%, no sharp cut-off
GDH-TPI inh: GDH-TPI coupling enzyme inhibitors, primary screen, artefact control for M. tuberculosis FBA inhibitor project, biochemical, absorbance, full deck; GDH-TPI coupled enzyme counterscreen, NADH absorbance; inhibition, % at 4.8 µM; hit rate 1.2% among 360,000;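 further: 0% = DMSO wells and 100% = wells lacking the enzyme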
CCHFV vOTU inh: CCHFV vOTU protease inhibitors, primary screen, biochemical, Pep-AMC substrate, fluorescence; AID 651958, 2012; hit rate 0.55% among 370,000; Crimean-Congo hemorrhagic fever virus L polyprotein viral ovarian tumor (vOTU) protease …; inhibition, % at 11.5 µM; further: 0% = vehicle wells with enzyme and 100% = no enzyme wells
FBA Mtb inh: Mtb FBA enzyme inhibitors, primary screen, biochemical, fluorescence, strain H37Rv. Fructose-bisphosphate aldolase (Mycobacterium tuberculosis (strain ATCC 25618 / H37Rv)), …. purified M. tuberculosis FBA, fluorescence read-out. inhibition, % at 1 µM. hit rate 2.3% among 360,000. AID 588726, 2011; in the data active means inhibition above about 27%;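 further: 0% = vehicle and 100% = reference inhibitor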
Target sequence (P9WQA3 whole entry, looked up): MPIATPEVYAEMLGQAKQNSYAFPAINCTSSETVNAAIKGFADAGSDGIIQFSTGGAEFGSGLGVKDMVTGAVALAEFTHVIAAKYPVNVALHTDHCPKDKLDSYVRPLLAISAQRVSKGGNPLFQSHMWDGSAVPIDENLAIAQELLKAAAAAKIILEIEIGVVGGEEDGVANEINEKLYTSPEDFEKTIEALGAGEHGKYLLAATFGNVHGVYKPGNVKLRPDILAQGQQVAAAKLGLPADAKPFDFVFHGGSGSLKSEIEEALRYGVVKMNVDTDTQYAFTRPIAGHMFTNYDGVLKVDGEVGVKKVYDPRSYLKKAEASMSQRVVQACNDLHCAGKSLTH
The depositor's hits bear a star; i = inactive; nt = no result given; + = active, no number. Unless noted, no stated cut-off is given here; in the data, active means inhibition above about 30%; inactive means the rest.

SMILES	BH1578 lux ind	GDH-TPI inh	CCHFV vOTU inh	FBA Mtb inh
Cc1cc(C(=O)N2CCN(S(=O)(=O)c3ccc(F)c(Cl)c3)CC2)c(C)o1	-0.4	-7.6	15.4	-0.8
CCc1cc(=O)oc2c3c(cc(OCC(=O)NCCN4CCOCC4)c12)OC(C)(C)CC3	-0.3	14.7	-165.6	175.8*
COc1cc(C#Cc2c(-c3cncn3C)n(C)c3ccc(-c4ccc5[nH]ccc5c4)cc23)cc(OC)c1	1.2	12.9	-7.3	46.5*
Cc1cc(=O)oc2c(C(=O)/C=C\c3cccs3)c(O)ccc12	3.6	42.1*	-0.7	1.2
COCCCNC(=O)c1c(N)n(/N=C/c2cccnc2)c2nc3ccccc3nc12	-0.3	9.1	-0.8	-5.8
COc1ccc(C(=O)/C=C/c2ccc(O)cc2)c(O)c1CC=C(C)C	i	10.0	19.8	-4.8
CCC(c1nnc(SCC(=O)Nc2ccc(NC(C)=O)cc2)n1Cc1ccccc1)N(C)C (centres undefined)	i	7.4	-4.8	-2.6
CCOP(=O)(OCC)C(C)(C)NC(=O)Nc1ccc(Cl)c(Cl)c1	-0.2	12.9	-3.0	-5.0
CC(=O)Nc1ccc(NC(=O)Cc2sc(-c3cccnc3)nc2-c2ccc(C)cc2)cc1	-0.9	1.6	21.3	0.5
COc1cccc(CNC(=O)C2(C)Oc3ccccc3NC2=O)c1 (centres undefined)	11.1	-0.4	-1.0	1.4
COc1c(O)ccc(/C=N/NC(=O)c2ccc3c(c2)OCCO3)c1[N+](=O)[O-]	-0.4	62.5*	22.7	-1.9
CCCCNC(=O)c1c(C)cc(=O)oc1C	i	32.6*	-2.7	4.9
O=c1c2ccccc2nc(-c2ccccc2)n1CCN1CCOCC1	i	4.0	-20.3	-4.5
O=C(O)c1ccc(/C=N/Nc2nc3ccccc3[nH]2)cc1	-0.4	75.3*	0.5	2.4
COC(=O)c1ccc(CS(=O)(=O)c2ccc(F)cc2)o1	-0.4	-2.1	5.9	1.8
CN(C)S(=O)(=O)c1cccc(NC(=O)COC(=O)/C=C/c2ccc(Br)o2)c1	0.0	39.0*	-3.4	-0.3
COc1ccc(NC(=O)CSc2nc3sc4c(c3c(=O)n2-c2ccc(OC)cc2)CCN(C)C4)cc1	-0.1	35.3*	-0.1	1.8
CCNC(=S)NNC(=O)c1cccn(Cc2ccc(Cl)cc2Cl)c1=O	-1.3	32.0*	-3.9	10.6
COc1cc(/C(O)=C(\C#N)c2nc3ccccc3[nH]2)cc(OC)c1OC	-0.6	38.1*	-2.3	12.1
CCCCNS(=O)(=O)/C=C/c1ccccc1CCNC(=O)OC(C)(C)C	nt	nt	1.1	nt
Cc1ccc(-c2n[nH]c(=S)n2/N=C/c2ccc(C(=O)O)cc2)cc1	-2.8	2.9	8.3	-1.1
Nc1nc(-c2nc3ccccc3[nH]2)cs1	-16.7	15.6	-12.4	0.1
Cc1c(C(=O)N/N=C/c2ccc(O)cc2)sc(=S)n1C	-0.1	43.0*	-0.8	-3.3
CC1CCN(S(=O)(=O)c2nnc(NC(=O)c3cccc([N+](=O)[O-])c3)s2)CC1	-0.1	20.0	nt	3.1
CCc1ccc(C2=NN(c3ccc(S(N)(=O)=O)cc3)C(c3ccc(F)cc3)C2)cc1 (centres undefined)	3.4	10.6	-77.3	+
SMILES	BH1578 lux ind	GDH-TPI inh	CCHFV vOTU inh	FBA Mtb inh
CCCCNC(=O)c1nc(C2CCN(S(=O)(=O)c3ccc(C(F)(F)F)cc3)CC2)oc1-c1ccccc1	nt	nt	-10.3	nt
Cc1ccc(-c2csc(N3C(=N)SCC3=O)n2)cc1	nt	nt	-0.3	nt
O=C(CSc1ccc2ccccc2c1)NCc1cccs1	i	2.6	9.7	0.5
CC(=O)C1=C(O)C(=O)N(c2ccc(S(=O)(=O)Nc3nccs3)cc2)C1c1ccc(F)cc1 (centres undefined)	-0.4	32.1*	-10.8	-1.9
COc1cc(/C=C/C(=O)c2c(O)cc(C)oc2=O)cc(OC)c1O	-6.7	33.9*	-2.3	-5.5
O=C(Nc1c(-c2ccccc2)[nH][nH]c1=O)c1ccc2c(c1)OCO2	nt	nt	10.4	nt
CCN(CC)c1ccc(/C=N/n2c(C)cc(C)cc2=O)cc1	-5.9	33.0*	6.2	-1.8
N#C/C(C(=O)N1CCCCC1)=C1\Nc2ccccc2S1	i	54.1*	16.7	-1.8
c1cncc(-c2nc3ccccc3[nH]2)c1	-0.9	10.5	-3.2	4.4
CCOc1ccc(S(=O)(=O)N(C)CC(=O)NCc2ccccn2)cc1	-0.7	6.6	-1.8	2.5
COc1ccc(-c2cn3cc(C)ccc3n2)cc1OC	-0.3	15.9	-50.9	160.8*
COc1ccc2nc(N3C(=O)CNC3=S)sc2c1	-1.0	64.1*	3.8	0.7
CCC1(C)Cc2c(sc3nnn(CC(=O)Nc4cccc5ccccc45)c(=O)c23)CO1 (centres undefined)	i	23.8	1.2	2.0
Cc1ccc(-c2cc(C(=O)N3CC(C)OC(C)C3)c3ccccc3n2)o1 (centres undefined)	0.9	11.7	-229.7	145.5*
Cc1ccsc1/C=C(\CC(=O)O)c1nc2ccccc2o1	-0.2	43.6*	16.2	3.0
CC(C)c1cc(CNC(=O)CC2C(=O)NCCN2CC2CCCCC2)on1 (centres undefined)	i	-3.8	5.9	1.6
O=C(Cc1cccc(NC(=O)C2CCN(C(=O)c3ccccc3)CC2)c1)Nc1cccc(C(=O)N2CCOCC2)c1	-1.8	-0.9	-6.7	0.4
CCOC(=O)C1CCN(C(=O)c2cccc(Cl)c2)CC1	-1.2	-7.9	4.0	-0.5
CC(C)C(c1nnnn1Cc1ccc(F)cc1)N1CCSCC1 (centres undefined)	-1.0	-5.8	-9.2	-2.3
CCOC(=O)c1cnn2c1[nH]c(=O)c1ccccc12	i	9.3	5.0	30.0*
CN(C)c1ccc(C(=O)c2ccc(N(C)C)cc2)cc1	-0.5	40.5*	6.8	1.6
C[N+](C)(C)CCC(=O)N1C/C(=C/c2ccccc2)C(=O)/C(=C\c2ccccc2)C1	i	40.5*	-2.2	0.1
O=C(COC(=O)Cn1cc(C(F)(F)F)ccc1=O)Nc1ccc(Br)cc1F	-0.9	4.8	-9.7	2.8
CC(=O)N1N=C(c2ccccc2)CC1c1ccccc1 (centres undefined)	-0.5	6.6	7.7	-1.2
COc1ccc(/C=N/NC(=O)c2cccnc2)c(C(=O)O)c1OC	-0.4	31.6*	6.2	-2.2
SMILES	BH1578 lux ind	GDH-TPI inh	CCHFV vOTU inh	FBA Mtb inh
O=C(O)CSCC(=O)Nc1ccc(-c2nc3ccccc3s2)cc1	-0.4	23.4	-54.5	115.9*
CCn1c(=O)c(=O)[nH]c2cc(C(=O)NC3CC3)ccc21	i	11.2	-7.7	2.0
COc1ccc(S(=O)(=O)Nc2ccc(O)c3ccccc23)cc1	0.0	20.2	81.9*	0.6
CCC(C)NC(=O)c1cc2cc3ccc(OC)cc3nc2s1 (centres undefined)	-0.7	27.4	-148.2	109.7*
COc1ccc([N+](=O)[O-])cc1NC(=S)NC(NC(=O)Cc1ccc(OC)c(OC)c1)C(Cl)(Cl)Cl (centres undefined)	i	7.0	-13.3	0.8
Cc1nc2c(C)cccn2c(=O)c1NC(=O)c1ccc(Br)o1	-0.3	32.9*	-1.1	2.2
CC(=O)Nc1ccc(S(=O)(=O)Nc2cc(C)cn(Cc3ccccc3)c2=O)cc1	-0.3	8.3	nt	69.6*
N#Cc1c(-c2cccnc2)cc(-c2ccccc2)nc1N	-0.8	8.9	-285.8	+
O=C(NNC1=Nc2ccccc2SC1)c1ccc(Cl)cc1	i	37.9*	-6.4	-0.6
